Experimental findings from PubChem BioAssay (NCI) are described below.

This is part of a sample that, as a whole, favours compounds with a hit. Of some 83,000 tested, about 20% had one in any assay.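 Assay: single dose, 48 h. Readout: percent growth (0 = no net growth; negative = cell death). Active: <10.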 Unmarked numbers belong to inactive results. The source made the active and inactive calls.

The experiment deals with OVCAR-4 ovarian. Description: NCI-60 one-dose screen, 48 h (100 = growth as untreated, 0 = no growth, -100 = all killed). Conditions: 10 µM unless noted.
On to `CCn1cc(C(=O)O)c(=O)c2cc(F)c(N3CCN(CC(=O)Nc4ccccc4)C(C)C3)c(F)c21` (centres undefined), for which the growth is 82.4%.

In the case of `c1cc(OCCN2CCCCC2)ccc1CNc1ccc2nc(CCC3CCCCC3)[nH]c2c1`, the growth is 49.5%.

For `COC1C(O)CC(OC2CC(OC3CC(O[C@@H]4C(=O)c5c(cc6cc(OC7CC(OC8CC(O)C(O)C(C)O8)C(O)C(C)O7)c(C)c(O)c6c5O)CC4[C@H](OC)C(=O)C(C)=O)OC(C)C3O)OC(C)C2O)OC1C` (some centres undefined), the growth is 10.7%.

`Cc1ccc(OCCOCCOCCOc2ccc(C)n(O)c2=S)c(=S)n1O`: the growth is 20.5%.

In the case of `Cn1cc(-c2csc(-c3cn(CCCN4CCOCC4)c4ccc(F)cc34)n2)c2cccnc21`, the growth is 56.6%.

`O=C1c2cccnc2C(=O)c2c1c(C(=O)OCCc1ccccn1)c1ccccn21`: the growth is 4.6% (active).

As to `C#CCOc1cccc(Nc2ncnc3c2ncn3C2CCN(C(=O)CCl)C2)c1` (centres undefined), the growth was -51.7% (active).

For `O=C(Cn1nc(-c2cccc3ccccc23)ccc1=O)NCc1cccc(Cl)c1`, the growth was 41.4% [50 µM].

With `CC1(C)CC[C@]23CC[C@]4(C)[C@H](CC[C@@H]5[C@@]6(C)C/C(=C/O)C(=O)C(C)(C)[C@@H]6CC[C@]54C)[C@H]2[C@H]1OC3`, the growth is 111%.

For the compound `Clc1ccc(-c2cc(-c3ccccc3)nc(N3CCN(CCCNc4ccnc5cc(Cl)ccc45)CC3)n2)cc1`, the growth is 9.85% (active).

In the case of `Nc1nc(C(=O)N/N=C/c2ccc(F)cc2)nn1-c1ccc(S(N)(=O)=O)cc1`, the growth was 98.4%.

Consider `CN(C)c1ccc(CNCCO)cc1`, for which the growth is 112%.

As to `Nc1c(Br)cc2c(c1Br)Cc1cc([N+](=O)[O-])ccc1-2`, the growth was 85.4%.

Turning to `COC(=O)Cn1c2c(c3c(OC)cccc31)C(=O)c1ccccc1-2`, the growth is 101%.

For the compound `O=C(/C=C/c1ccccc1)c1ccc(-n2cc(CN3CCN(c4cc5c(cc4F)c(=O)c(C(=O)O)cn5C4CC4)CC3)nn2)cc1`, the growth is 89.7%.

Consider `Cc1cc2oc(/C=C/c3ccccc3)cc(=O)c2c(C)c1Cl`, for which the growth was 99%.

On to `Cc1nc(N/N=C/c2cn(-c3ccccc3)nc2-c2cc3ccccc3oc2=O)sc1N=Nc1ccccc1`, for which the growth was 85.4%.

`Oc1c(CN2CCC(N3CCOCC3)CC2)cc(Cc2cc(CN3CCC(N4CCOCC4)CC3)c(O)c3ncccc23)c2cccnc12`: the growth was 15.4%.

With `N#Cc1nn(-c2cc(=O)[nH]c3ccc(Br)cc23)c(N)c1C#N`, the growth was 81.6%.

As to `CCCCO[C@@H]1C=C2[C@H]3CC(C)(C)C(=O)C[C@]3(C(=O)O[C@@H]3O[C@H](CO[C@@H]4O[C@H](CO)[C@@H](OC5OC(C)C(O)C(O)C5O)[C@H](O)[C@H]4O)[C@@H](O)[C@H](O)[C@H]3O)CC[C@@]2(C)[C@]2(C)CC[C@H]3C(C)(C)C(=O)CC[C@]3(C)[C@@H]12` (some centres undefined), the growth is 75%.

In the case of `CC(=O)c1c(Nc2cccc(F)c2)[nH]c2c(Cl)cc(Cl)c(Cl)c2c1=O`, the growth was 13.5%.

Turning to `O=c1cc(CP(=O)(O)O)c2cc(O)c(-c3ccccc3)cc2o1`, the growth was 98.5%.

With `CC(=O)c1sc(-c2ccc(F)cc2)cc1O`, the growth is 79.5%.

As for `CC(=O)c1ccc(-n2cc(CN3CCN(c4cc5c(cc4F)c(=O)c(C(=O)O)cn5C4CC4)CC3)nn2)cc1`, the growth was 102%.

As to `COc1ccc(CN2C(=O)OC(C)(COC(C)=O)C2=O)cc1` (centres undefined), the growth was 104%.

`O=C1CCCC1[n+]1ccccc1` (centres undefined): the growth is 98%.

For `CN(C)CCC(=O)C1CC1`, the growth is 108%.

Regarding `Nc1ccc(-c2ccncc2)cc1NC(=O)N1CCCC1`, the growth is 101%.

Consider `O=c1oc2c(cnc3ccccc32)cc1-c1cccc(Cl)c1`, for which the growth is 102%.

Take `C/C(=C(\c1ccc(OCCN2CCCCCC2)cc1)c1ccc(OC(=O)c2ccccc2)cc1)c1ccc(Cl)cc1`: the growth is 37.5%.

With `Nc1cccc(-c2ccc(COc3ccc(CC4SC(=O)NC4=O)cc3)cc2)c1` (centres undefined), the growth was 56.4%.

Turning to `C=C(C)[C@@H]1CC[C@]2(COC3CCCCO3)CC[C@]3(C)[C@H](CC[C@@H]4[C@@]5(C)C=C(C=O)C(=O)C(C)(C)[C@@H]5CC[C@]43C)[C@@H]12` (some centres undefined), the growth is -34.7% (active).

Regarding `O=C1CCCCN1c1ccc(C2=NCCCN2)cc1`, the growth was 91.3%.

Turning to `Cc1cc(=O)oc2cc(Oc3nc(Br)cn4c(Br)cnc34)ccc12`, the growth is 45.5%.

On to `C=CN(C(=O)N1CCN(c2cc3c(cc2F)c(=O)c(C(=O)O)cn3C2CC2)CC1)c1nc(-c2ccc(Cl)cc2)cs1`, for which the growth is 78.4%.

For the compound `Cc1ccccc1N1CCN(C(=S)c2ccccc2)CC1`, the growth was 90.6%.

Turning to `COc1ccc(Cl)cc1Nc1nc(C(F)(F)F)ccc1C(=O)N/N=C/c1ccc([N+](=O)[O-])cc1`, the growth is -12.1% (active).

`O=C(Nc1nc(Cl)nc(Nc2ccc(N3CCOCC3=O)cc2)n1)c1ccc(Cl)s1`: the growth was 102%.

On to `COCCOC(C)C(/C=N/NC(N)=S)=N/NC(N)=S` (centres undefined), for which the growth was 9.81% (active).
